GPR151 activ = activators of human GPR151, primary screen, cell-based, PathHunter beta-arrestin, luminescence. PathHunter beta-arrestin GPR151 cells. activation, % at 11.2 µM. 650,000 compounds, 1% hits. AID 1508602, 2020; in the data active = activation above about 4.9%
Target sequence (Q8TDV0 whole entry, looked up): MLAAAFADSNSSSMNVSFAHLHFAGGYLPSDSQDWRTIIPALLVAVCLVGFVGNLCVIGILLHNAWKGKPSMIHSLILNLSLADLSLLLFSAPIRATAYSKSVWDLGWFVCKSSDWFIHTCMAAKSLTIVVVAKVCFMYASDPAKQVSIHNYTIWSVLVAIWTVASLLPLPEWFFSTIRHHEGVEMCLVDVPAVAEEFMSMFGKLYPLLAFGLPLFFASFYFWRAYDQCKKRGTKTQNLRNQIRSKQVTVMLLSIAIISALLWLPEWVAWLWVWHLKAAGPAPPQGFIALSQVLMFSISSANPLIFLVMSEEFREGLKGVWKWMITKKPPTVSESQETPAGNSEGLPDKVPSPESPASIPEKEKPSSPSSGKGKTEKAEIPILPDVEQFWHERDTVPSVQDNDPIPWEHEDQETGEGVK
MITF primary = MITF inhibitors, primary screen, biochemical, AlphaScreen, human. AlphaScreen MITF homodimerization, bead proximity signal. Microphthalmia-associated transcription factor (Homo sapiens), O75030. inhibition, % at 2.6 µM. 650,000 compounds, 0.91% hits; in the data active = inhibition above about 50%
TEAD-YAP inh = TEAD-YAP interaction inhibition, primary screen, TEAD-YAP interaction inhibitor project, luminescence, HEK-TIYL cells; TEAD-Gal4/YAP UAS-luciferase luminescence; inhibition, % at 9.12 µM; 640,000 compounds, 1.4% hits; in the data active = inhibition above about 32%
FBW7 activator = FBW7 E3 ligase activators, primary screen, biochemical, AlphaScreen, human | AlphaScreen FBW7–phospho-cyclin E peptide binding, activator screen | normalized activity (activation), % at 26.1 µM | 650,000 compounds, 0.13% hits | AID 1259310, 2017; in the data active = normalized activity above about 1.9%;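 also: purified mutant Fbw7 with reduced substrate affinity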
MITF inh conf = MITF inhibitors, retest of hits, confirmation, biochemical, AlphaScreen, triplicate | shares compounds with MITF primary | AlphaScreen MITF homodimerization, biotin/His-MITF beads | inhibition, % at 2.6 µM | 4,700 compounds, 16% hits;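 active = inhibition above a cutoff derived from the DMSO control wells, cut at about 28% in these data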;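 also: inhibitors lower the bead chemiluminescence by keeping MITF from dimerizing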
AlphaScreen DR = AlphaScreen optical interference compounds, dose response, counter-screen, biochemical, HTS; AID 1259373, 2018; IC50, µM; AlphaScreen optical interference counterscreen, cell-free; 480 compounds, 6% hits; shares compounds with MITF primary; call rule not given here
AS interf ctr = AlphaScreen optical interference compounds, counter-screen for MITF inhibitor project, biochemical, triplicate | shares compounds with MITF primary | LysRS AlphaScreen counterscreen, signal interference | inhibition, % at 2.6 µM | 4,700 compounds, 7.6% hits | AID 1259376, 2018;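 active = inhibition above a cutoff derived from the DMSO control wells, cut at about 30% in these data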
Of the large screens only hits and unclear results are named; the others gave an inactive call (follow-up assays come after a bar, where shown); ! = a repeat was not active. Shown are actives, neighbours in structure and some others; about 3.5% of the full set was active somewhere.

COCCOC(=O)C1=C(C)Nc2ccc(C)cc2S1	none
O=C(Nc1nc(-c2ccc(Br)cc2)cs1)c1ncn[nH]1	MITF primary 63.0 | MITF inh conf 44.2 | AS interf ctr 78.0
CCOC(=O)c1c(NC(=O)C(C)Sc2nnc(CNC(=O)c3cc(OC)cc(OC)c3)n2-c2cccc(C)c2)sc2c1CCC2 (stereo unspecified)	none
CCOC(=O)CCC(=O)N1CCC(Cn2cnc3ccccc32)CC1	MITF primary 58.9 | MITF inh conf inactive | AS interf ctr inactive
COCC(=O)N1CCCc2ccc(NS(=O)(=O)c3ccc(C)c(C)c3)cc21	none
O=C(NCC1CCCO1)C1CCN(Cc2c[nH]c3ccccc23)CC1 (stereo unspecified)	MITF primary 55 | MITF inh conf inactive | AS interf ctr inactive
O=C(CSCc1ccccc1)N1CCC(Cn2cnc3ccccc32)CC1	MITF primary 67 | MITF inh conf inactive | AS interf ctr inactive
NS(=O)(=O)c1ccc(N=Cc2cc3c(cc2[N+](=O)[O-])OCO3)cc1	MITF primary 64 | MITF inh conf 56 | AlphaScreen DR inactive | AS interf ctr inactive
O=C(c1ccc(-c2ccccc2)cc1)N1CCN(Cc2cccc(F)c2)CC1	MITF primary 64 | MITF inh conf inactive | AS interf ctr inactive
Cc1ccccc1NC(=O)Cn1ncc2c1-c1ccccc1OC2	none
COc1ccc(-c2nc(NCc3nc4ccccc4[nH]3)c3ncn(-c4ccsc4)c3n2)cc1	none
O=C(Cn1c(=O)n(Cc2ccco2)c2ncccc21)N1CCCCCC1	none
O=C1CC(c2noc(-c3cccs3)n2)CN1Cc1ccccc1 (stereo unspecified)	none
CCOC(=O)c1c(-c2ccc(C)c(C)c2)csc1NC(=O)CN1CCN(C)CC1	MITF primary 90 | MITF inh conf inactive | AS interf ctr inactive
Cn1c(=O)cc(N2CCCC2)n(Cc2cccc(C(F)(F)F)c2)c1=O	MITF primary 67.9 | MITF inh conf inactive | AS interf ctr inactive
CCOc1ccc(N(C(=O)c2ccccc2C)c2nc(-c3ccc(OC)cc3)c(-c3ccccc3)s2)cc1	none
COc1ccc(C(CNCCC(=O)O)N(C)C)cc1 (stereo unspecified)	MITF primary 55.1 | MITF inh conf inactive | AS interf ctr inactive
C/C=C/c1ccc(OCCN(C)C)c(OC)c1	MITF primary 73 | MITF inh conf inactive | AS interf ctr inactive
Cc1ccc2[nH]c(=O)c(CN(CCO)C(=O)C3CCCO3)cc2c1 (stereo unspecified)	none
CC(=O)NCc1ccc(-c2csc(N)n2)cc1	none
O=C(O)c1ccc(Nc2ccncc2)c([N+](=O)[O-])c1	none
CN(C)CCn1nnnc1SCC1=C(C(=O)O)N2C(=O)[C@@H](NC(=O)Cc3csc(N)n3)[C@H]2SC1	MITF primary 68! | MITF inh conf 87 | AlphaScreen DR 4.9 | AS interf ctr inactive
COc1cc(CN2CCN(Cc3ccc4ccccc4c3)CC2)cc(OC)c1OC	MITF primary 60.5 | MITF inh conf inactive | AS interf ctr inactive
O=C(O)CCNc1ccc([N+](=O)[O-])cc1[N+](=O)[O-]	none
O=C(C1CCCN(Cc2ccncc2)C1)N1CCc2ccccc2C1 (stereo unspecified)	MITF primary 90 | MITF inh conf inactive | AS interf ctr inactive
Cc1nc(C)n(-c2ccc(Nc3ncc(F)c(-c4cc(C#N)cc(N5CCOCC5)c4)n3)cc2)n1	none
Clc1ccc(SCCOCCN2CCNCC2)cc1	MITF primary 59 | MITF inh conf inactive | AS interf ctr inactive
Cc1nc(NCc2ccco2)c2c(C)c(C)sc2n1	MITF primary 59, TEAD-YAP inh 43 | MITF inh conf inactive | AS interf ctr inactive
Cc1nn(C2CCS(=O)(=O)C2)c(Cl)c1CNCc1ccccc1 (stereo unspecified)	MITF primary 58 | MITF inh conf inactive | AS interf ctr inactive
N#CC1=C(N)C(C#N)(C#N)[C@@H](c2ccccc2Cl)[C@@H]2CCCC=C12	none
CCCCCOC(=O)C1=C(C)NC2=C(C(=O)CC(C)(C)C2)C1c1ccccc1I (stereo unspecified)	MITF primary 60.6 | MITF inh conf inactive | AS interf ctr inactive
COC(=O)c1ccc(/C=N\NC(=O)CNc2ccc(C)cc2)cc1	none
C=C1c2cccc(O)c2C(O)=C2C(=O)[C@]3(O)C(O)=C(C(N)=O)C(=O)[C@@H](N(C)C)[C@@H]3[C@@H](O)[C@H]12	MITF primary 54 | MITF inh conf 41! | AlphaScreen DR inactive | AS interf ctr inactive
CCOC(=O)CCN(Cc1ccc(OC)c(OC)c1)S(=O)(=O)c1ccc([N+](=O)[O-])cc1	none
Cc1ccc(NC(=O)CN2CCC(C(=O)NC3CC3)CC2)cc1	MITF primary 112 | MITF inh conf inactive | AS interf ctr inactive
O=C(CSc1nnc(CNc2ccc(F)cc2)o1)Nc1ccc(Cl)cc1	none
Cn1cc(-c2ccc(-c3ccnc(Nc4ccc(-n5cnc(N6CCOCC6)n5)cc4)n3)cc2)cn1	none
Fc1ccccc1OCCN1CCN(Cc2ccccc2)CC1	MITF primary 73 | MITF inh conf inactive | AS interf ctr inactive
O=C(CN1CCCC1)Nc1ccccc1N1CCCCC1	MITF primary 62.4 | MITF inh conf inactive | AS interf ctr inactive
CSc1ncc(Cl)c(C(=O)C(C#N)c2nc3ccccc3n2C)n1 (stereo unspecified)	none
COc1ccc(C(=O)N2CCN(Cc3cccnc3)CC2)cc1OC	MITF primary 78 | MITF inh conf inactive | AS interf ctr inactive
O=C(CN1CCN(Cc2ccccc2)CC1)N1CCCc2ccccc21	MITF primary 72 | MITF inh conf inactive | AS interf ctr inactive
COc1cc(Br)cc2cc(C(=O)N3CCc4ccccc43)c(=O)oc12	none
O=[N+]([O-])c1ccc(N2CCN(Cc3ccncc3)CC2)cc1	MITF primary 61 | MITF inh conf inactive | AS interf ctr inactive
O=[N+]([O-])c1ccc(CN2CCC(N3CCCC3)CC2)cc1	none
O=C(NC1CC1)c1csc(Nc2ccncc2)n1	none
Cc1cc(OCCCCN2CCCC2)ccc1[N+](=O)[O-]	MITF primary 82 | MITF inh conf inactive | AS interf ctr inactive
CCOc1c(O)ccc(/C=C2\C(=O)Nc3ccc(Br)cc32)c1[N+](=O)[O-]	MITF primary 65 | MITF inh conf inactive | AS interf ctr inactive
Clc1ccc(-c2cn3c4ccccc4nc3n2CCNC2CCCCC2)cc1	none
Cc1ccc(Cn2c(-c3nonc3N)nc3ccccc32)cc1	none
CC(=O)Nc1ccc2nc(NC(=O)C3CCCCC3)sc2c1	none
CN(C)CC(C)(C)CNC(=S)NCc1ccc2c(c1)OCO2	MITF primary 54 | MITF inh conf inactive | AS interf ctr inactive
C=CC(=O)Oc1cccc(N2C(=O)C3C4C=CC(C4)C3C2=O)c1 (stereo unspecified)	none
